According to PubChem BioAssay (NCATS):
Results filed as inconclusive are left out. A call without a number means that no potency is given here. Activity calls are given as the source filed them. The call rests on the fitted dose curve; in most records, active means well fitted curve in the direction sought with a large enough effect; inconclusive means small, poorly fitted or top-dose-only effect, or another doubt; inactive means no such curve, though single readings can be large; an effect the other way counts as inactive or inconclusive.

These compounds were tested against Aldehyde dehydrogenase, mitochondrial (Homo sapiens) (UniProt P05091) (assay: qHTS for Inhibitors of the Aldehyde Dehydrogenase Family (ALDH2) Primary screen (AID 2061308; further: nearly all actives have a fitted effect of over 55% in size)). Details: ALDH2 enzyme inhibition qHTS, 1536-well; series mostly up to 56 µM.
With `O=S(=O)(Nc1ccc2ccccc2c1)c1ccc(NCc2ccc(Br)cc2O)cc1` the Potency was “inactive”.
With `C=C1C(=O)O[C@H]2[C@H]1CC/C(C)=C/CC[C@@]1(C)O[C@@H]21` the Potency was “inactive”.
In the case of `O=C(Nc1ccc(S(=O)(=O)Nc2nccs2)cc1)C1CC(OCc2ccccc2)C1` (stereo not given), the Potency is reported as “inactive”.
With `c1cncc(-c2ccc3ncnc(NCc4cccs4)c3c2)c1` the Potency was “inactive”.
For `O=[S+]([O-])(Nc1ccccc1)c1ccc(NCc2cccc(C(F)(F)F)c2F)cc1`, the Potency was “inactive”.
With `C/C=C1\[C@H](O[C@@H]2O[C@H](CO)[C@@H](O)[C@H](O)[C@H]2O)OC=C(C(=O)OCCc2ccc(O)cc2)[C@H]1CC(=O)OCCc1ccc(O)cc1` the Potency was “inactive”.
With `Cc1cccc(-n2cnc3cc(C(=O)N4CCC(C#N)CC4)ccc32)c1` the Potency was “inactive”.
For `FC(F)(F)c1cc(-c2ccc(CNc3nc(-c4ccccc4C(F)(F)F)nc4ccccc34)cc2)ccc1Cl`, the Potency was “inactive”.
In the case of `CCOC(=O)c1ccoc1-c1ccc2ncnc(N(C)Cc3sccc3C)c2c1`, the Potency is reported as “inactive”.
With `O=C(Nc1ncc(Cc2ccc(C(F)(F)F)cc2)s1)c1ccc(-c2cccc([N+](=O)[O-])c2)o1` the Potency was “inactive”.
With `COc1cccc(-c2nnc3n2N=C(c2c(OC)cccc2OC)CS3)c1OC` the Potency was “inactive”.
For `CCCCNc1nc(C)nc2c1nc(-c1ccccc1)n2CCCN(CC)CC`, the Potency was “inactive”.
In the case of `Cc1cc(NC(=O)Nc2nnc(C3CCCCC3)s2)ccc1Cl`, the Potency is reported as “inactive”.
With `O=C(Nc1cccc(C(F)(F)F)c1)c1cccs1` the Potency was “inactive”.
For `CN(c1ccc(NC(=O)Nc2ccccc2)cc1)S(=O)(=O)c1cnn(-c2ccc(F)cc2)c1`, the Potency was “inactive”.
With `Cc1cc(NS(=O)(=O)c2ccc(NC(=O)Cc3ccc(Cl)c(C(F)(F)F)c3)cc2)no1` the Potency was “inactive”.
For `O=S(=O)(c1ccc2ccccc2c1)N1CCN(S(=O)(=O)c2c(F)cccc2F)CC1`, the Potency was “inactive”.
For `COc1cc(F)c(S(=O)(=O)N2CCCN(S(=O)(=O)c3ccc4c(c3)OCCO4)CC2)c(F)c1`, the Potency was “inactive”.
With `COc1cccc(CNc2ccc(S(=O)(=O)Nc3nccs3)cc2)c1O` the Potency was “inactive”.
`Cc1csc(CNc2ncnc3ccc(-c4ccc(C(=O)O)o4)cc23)n1` was tested, and the Potency was “inactive”.
For `COC(=O)c1ccccc1NC(=O)c1ccc(F)cc1`, the Potency was “inactive”.
With `Fc1cc(F)cc(Nc2nc(Cl)nc(NC3CCCC3)n2)c1` the Potency was “inactive”.
In the case of `Nc1cccc(S(=O)(=O)N2CCN(S(=O)(=O)c3c(F)cccc3F)CC2)c1`, the Potency is reported as “inactive”.
`O=C(NCCc1nc2ccccc2[nH]1)C1CCCCC1` was tested, and the Potency was “inactive”.
In the case of `Cc1ccc(S(=O)(=O)Nc2cnccc2C(=O)Nc2cccc3ccccc23)cc1`, the Potency is reported as “inactive”.
In the case of `Cc1cc2c(s1)c1cnn(Cc3ccccc3)c(=O)c1n2C`, the Potency is reported as “inactive”.
For `CCCCC(OC(=O)CNC(=O)c1ccccc1)C(=O)Nc1cc(C(F)(F)F)ccc1Cl` (stereo not given), the Potency was “inactive”.
For `COc1ccc(-c2nnc(NC(=O)Nc3ccc4ccccc4c3)s2)cc1OC`, the Potency was “inactive”.
For `C=C(C(=O)OC[C@H]1O[C@@H](OC(=O)/C=C/c2ccccc2)[C@H](O)[C@@H](O)[C@@H]1O)C(O)CO` (stereo not given in full), the Potency was “inactive”.
For `CC(C)N1CCc2c(sc(NC(=O)C(F)F)c2-c2nc3ccccc3s2)C1`, the Potency was “inactive”.
`C=C1C(=O)O[C@@H]2[C@H]1CC[C@H](C)[C@]1(CCC(=O)O1)C2(C)O` (stereo not given in full) was tested, and the Potency was “inactive”.
`Cc1ccc(-c2cc(C(=O)NCc3ccc(S(C)(=O)=O)cc3)c3ccccc3n2)cc1C` was tested, and the Potency was “inactive”.
In the case of `O=C(CNC(=O)c1cccc2ccccc12)OC(C(=O)Nc1cc(C(F)(F)F)ccc1Cl)c1ccccc1` (stereo not given), the Potency is reported as “inactive”.
For `COc1ccc2c(c1)C=C1Cn3c-2c(C2CCCCC2)c2ccc(cc23)C(=O)NS(=O)(=O)N(C)CCOCCN(C)C1=O`, the Potency was “inactive”.
In the case of `Cc1scc2c1C(=O)NS2(=O)=O`, the Potency is reported as “inactive”.
In the case of `COc1cccc(C(=O)NC2CCN(C#N)CC2)c1`, the Potency is reported as “inactive”.
`O=C(Nc1ccc(S(=O)(=O)Nc2nccs2)cc1)c1cccc2ccccc12` was tested, and the Potency was “inactive”.
`CCCn1c(C)nc2c(NCCN3CCOCC3)nc(C)nc21` was tested, and the Potency was “inactive”.
With `Cc1nc(CCNc2ncnc3ccc(-c4ccc5c(c4)OCO5)cc23)cs1` the Potency was “inactive”.
`CC(=O)Nc1sc2c(c1-c1ccc3nc[nH]c3c1)CCNC2` was tested, and the Potency was “inactive”.

These compounds were tested against Retinaldehyde dehydrogenase 3 (Homo sapiens) (UniProt P47895) (assay: qHTS for Inhibitors of the Aldehyde Dehydrogenase Family (ALDH1A3) Primary screen (AID 2061315)). Details: ALDH inhibition qHTS; series mostly up to 56 µM.
In the case of `O=S(=O)(Nc1ccc2ccccc2c1)c1ccc(NCc2ccc(Br)cc2O)cc1`, the Potency is reported as “inactive”.
For `C=C1C(=O)O[C@H]2[C@H]1CC/C(C)=C/CC[C@@]1(C)O[C@@H]21`, the Potency was “inactive”.
For `O=C(Nc1ccc(S(=O)(=O)Nc2nccs2)cc1)C1CC(OCc2ccccc2)C1` (stereo not given), the Potency was “inactive”.
With `c1cncc(-c2ccc3ncnc(NCc4cccs4)c3c2)c1` the Potency was “inactive”.
For `O=[S+]([O-])(Nc1ccccc1)c1ccc(NCc2cccc(C(F)(F)F)c2F)cc1`, the Potency was “inactive”.
`C/C=C1\[C@H](O[C@@H]2O[C@H](CO)[C@@H](O)[C@H](O)[C@H]2O)OC=C(C(=O)OCCc2ccc(O)cc2)[C@H]1CC(=O)OCCc1ccc(O)cc1` was tested, and the Potency was “inactive”.
For `Cc1cccc(-n2cnc3cc(C(=O)N4CCC(C#N)CC4)ccc32)c1`, the Potency was “inactive”.
In the case of `FC(F)(F)c1cc(-c2ccc(CNc3nc(-c4ccccc4C(F)(F)F)nc4ccccc34)cc2)ccc1Cl`, the Potency is reported as “inactive”.
For `CCOC(=O)c1ccoc1-c1ccc2ncnc(N(C)Cc3sccc3C)c2c1`, the Potency was “inactive”.
With `O=C(Nc1ncc(Cc2ccc(C(F)(F)F)cc2)s1)c1ccc(-c2cccc([N+](=O)[O-])c2)o1` the Potency was “inactive”.
For `COc1cccc(-c2nnc3n2N=C(c2c(OC)cccc2OC)CS3)c1OC`, the Potency was “inactive”.
`CCCCNc1nc(C)nc2c1nc(-c1ccccc1)n2CCCN(CC)CC` was tested, and the Potency was “inactive”.
`Cc1cc(NC(=O)Nc2nnc(C3CCCCC3)s2)ccc1Cl` was tested, and the Potency was “inactive”.
In the case of `O=C(Nc1cccc(C(F)(F)F)c1)c1cccs1`, the Potency is reported as “inactive”.
In the case of `CN(c1ccc(NC(=O)Nc2ccccc2)cc1)S(=O)(=O)c1cnn(-c2ccc(F)cc2)c1`, the Potency is reported as “inactive”.
With `Cc1cc(NS(=O)(=O)c2ccc(NC(=O)Cc3ccc(Cl)c(C(F)(F)F)c3)cc2)no1` the Potency was “inactive”.
`O=S(=O)(c1ccc2ccccc2c1)N1CCN(S(=O)(=O)c2c(F)cccc2F)CC1` was tested, and the Potency was “inactive”.
For `COc1cc(F)c(S(=O)(=O)N2CCCN(S(=O)(=O)c3ccc4c(c3)OCCO4)CC2)c(F)c1`, the Potency was “inactive”.
`COc1cccc(CNc2ccc(S(=O)(=O)Nc3nccs3)cc2)c1O` was tested, and the Potency was “inactive”.
In the case of `Cc1csc(CNc2ncnc3ccc(-c4ccc(C(=O)O)o4)cc23)n1`, the Potency is reported as “inactive”.
With `COC(=O)c1ccccc1NC(=O)c1ccc(F)cc1` the Potency was “inactive”.
In the case of `Fc1cc(F)cc(Nc2nc(Cl)nc(NC3CCCC3)n2)c1`, the Potency is reported as “inactive”.
`Nc1cccc(S(=O)(=O)N2CCN(S(=O)(=O)c3c(F)cccc3F)CC2)c1` was tested, and the Potency was “inactive”.
`O=C(NCCc1nc2ccccc2[nH]1)C1CCCCC1` was tested, and the Potency was “inactive”.
For `Cc1ccc(S(=O)(=O)Nc2cnccc2C(=O)Nc2cccc3ccccc23)cc1`, the Potency was “inactive”.
For `Cc1cc2c(s1)c1cnn(Cc3ccccc3)c(=O)c1n2C`, the Potency was “inactive”.
`CCCCC(OC(=O)CNC(=O)c1ccccc1)C(=O)Nc1cc(C(F)(F)F)ccc1Cl` (stereo not given) was tested, and the Potency was “inactive”.
With `COc1ccc(-c2nnc(NC(=O)Nc3ccc4ccccc4c3)s2)cc1OC` the Potency was “inactive”.
With `C=C(C(=O)OC[C@H]1O[C@@H](OC(=O)/C=C/c2ccccc2)[C@H](O)[C@@H](O)[C@@H]1O)C(O)CO` (stereo not given in full) the Potency was “inactive”.
For `CC(C)N1CCc2c(sc(NC(=O)C(F)F)c2-c2nc3ccccc3s2)C1`, the Potency was “inactive”.
For `C=C1C(=O)O[C@@H]2[C@H]1CC[C@H](C)[C@]1(CCC(=O)O1)C2(C)O` (stereo not given in full), the Potency was “inactive”.
In the case of `Cc1ccc(-c2cc(C(=O)NCc3ccc(S(C)(=O)=O)cc3)c3ccccc3n2)cc1C`, the Potency is reported as “inactive”.
In the case of `O=C(CNC(=O)c1cccc2ccccc12)OC(C(=O)Nc1cc(C(F)(F)F)ccc1Cl)c1ccccc1` (stereo not given), the Potency is reported as “inactive”.
With `COc1ccc2c(c1)C=C1Cn3c-2c(C2CCCCC2)c2ccc(cc23)C(=O)NS(=O)(=O)N(C)CCOCCN(C)C1=O` the Potency was “inactive”.
In the case of `Cc1scc2c1C(=O)NS2(=O)=O`, the Potency is reported as “inactive”.
With `COc1cccc(C(=O)NC2CCN(C#N)CC2)c1` the Potency was “inactive”.
`O=C(Nc1ccc(S(=O)(=O)Nc2nccs2)cc1)c1cccc2ccccc12` was tested, and the Potency was “inactive”.
In the case of `CCCn1c(C)nc2c(NCCN3CCOCC3)nc(C)nc21`, the Potency is reported as “inactive”.
With `Cc1nc(CCNc2ncnc3ccc(-c4ccc5c(c4)OCO5)cc23)cs1` the Potency was “inactive”.
For `CC(=O)Nc1sc2c(c1-c1ccc3nc[nH]c3c1)CCNC2`, the Potency was “inactive”.
